In the library only some 18% were active in any assay of this set; here they are far more common.
TDP1 block – qHTS Assay for Inhibitors of Tyrosyl-DNA Phosphodiesterase (TDP1); recombinant TDP1, AlphaScreen DNA substrate cleavage; 350,000 tested, 0.28% active; Potency, µM (series often up to 130 µM), without a hit: top-dose activity change, negative = inhibition, actives largely listed as inhibitors; AID 485290, 2010; also: potency is read from the fitted curve at half-maximal effect; nearly all actives have a fitted effect of over 40% in size
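AlphaScreen read-out: signal falls as enzyme removes the 3' tyrosine-FITC from a 5'-biotinylated DNA oligo (15 nM, 5 min, RT). Enzyme was E. coli-made recombinant Tdp1 at 1 nM, exposed to compound for 15 min beforehand; beads 10 ug/ml, 10 min.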
Six1-Eya2 inh – qHTS Assay for Inhibitors of the Six1/Eya2 Interaction | AlphaScreen GST-Six1/His-Eya2 binding, biochemical; stronger effect = lower value | activity change, % (test concentration not listed) | 360,000 tested, 0.56% active | AID 651725, 2012; in the data active = activity change below about -65%; inconclusive = mostly about -30% to -63%
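Six1/Eya2 binding was read as AlphaScreen signal after compounds were pinned into GST-Six1 plus His-tagged Eya2 (5X stock 250/500 nM) in pH 8.0 Tris/NaCl/TCEP buffer, beads added, then incubated 1 h, 37 C, dark.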
IL-1B inflam inh – qHTS for Inhibitors of Inflammasome Signaling: IL-1-beta AlphaLISA Primary Screen | 360,000 tested, 4.7% active | THP-1 LPS/ATP IL-1B secretion, AlphaLISA, 16 h; stronger effect = lower value | activity change, % at 57.5 µM; in the data active = activity change below about -50%; inconclusive = mostly about -30% to -49%
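Secreted IL-1B measured by AlphaLISA bead assay after 16 h compound exposure of THP-1 cells; compounds (final up to 57.5 uM) added 1 h before LPS (250 ng/mL) and ATP (1.25 mM) stimulation; lower signal means less secretion.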
TDP1 cell CPT – qHTS for Inhibitors of human tyrosyl-DNA phosphodiesterase 1 (TDP1): qHTS in cells in presence of CPT; chicken DT40 Tdp1-/-;hTDP1 cells + 20 nM CPT, ATP luminescence, 48 h; Potency, µM (doses to about 46.2 µM), inactives show top-dose activity change, negative = growth inhibition, hits mostly inhibitors; 420,000 tested, 12% active; AID 686979, 2013; also: potency is read from the fitted curve at half-maximal effect; nearly all actives have a fitted effect of over 55% in size
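Cell growth measured by CellTiter-Glo luminescence after a minimum 48 h, 37 C compound exposure with 20 nM CPT in Tdp1-knockout DT40 cells stably expressing hTDP1, seeded 400/well; qHTS titration format.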
CtBP-E1A inh – qHTS Assay for Inhibitors of the CtBP/E1A Interaction; 340,000 tested, 0.49% active; AID 651724, 2012; activity change, % (test concentration not listed); AlphaScreen GST-E1A/His-CtBP binding, 1536-well; stronger effect = lower value; in the data active = activity change below about -65%; inconclusive = mostly about -30% to -63%
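In 5 uL wells, 23 nL compound meets equimolar GST-E1A and His-CtBP (5X stock 125 nM each) for 2 h, 37 °C. Beads (5X, 50 ug/mL) then 1 h, 37 °C, dark.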
DT40 TDP1 no CPT – qHTS for Inhibitors of human tyrosyl-DNA phosphodiesterase 1 (TDP1): qHTS in cells in absence of CPT. DT40 Tdp1-/- hTDP1 cells, no CPT, ATP luminescence, 48 h. Potency, µM (titrated, usually from 46.2 µM), for inactives: top-dose activity change, negative = growth inhibition, actives largely listed as inhibitors. 420,000 tested, 15% active. AID 686978, 2013; also: potency is read from the fitted curve at half-maximal effect; nearly all actives have a fitted effect of over 55% in size
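Camptothecin absent (DMSO only). Human TDP1-complemented DT40 knockout cells, 400 cells/well, 37 °C for minimum 48 hr; ATP measured via CellTiter-Glo, 30 min dark incubation, luminescence.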
Numbers without * were called inactive. Unless noted, calls follow the shape of the dose curve; as a rule, active = well fitted curve in the direction sought with a large enough effect; inconclusive = small, poorly fitted or top-dose-only effect, or another doubt; inactive = no such curve, though single readings can be large; an effect the other way counts as inactive or inconclusive. % is scaled to controls: 0 for no effect and ±100 for the full control effect.

For NC(=O)C1(S(=O)(=O)c2ccccc2)CCCCC1 the results were TDP1 block 2%, Six1-Eya2 inh 3, IL-1B inflam inh 17, TDP1 cell CPT 1%, CtBP-E1A inh 1 and DT40 TDP1 no CPT 0%.
`Cc1cccc(-c2noc(CN(C(=O)COc3ccc(C(C)C)cc3)C(C)C)n2)c1` gave TDP1 block 1%, TDP1 cell CPT inconclusive and DT40 TDP1 no CPT 16µM*.
Screening Cc1ccccc1CC(=O)N1CCCc2ccccc21 returned TDP1 block 1%, Six1-Eya2 inh 1, IL-1B inflam inh 44, TDP1 cell CPT -10%, CtBP-E1A inh 16 and DT40 TDP1 no CPT inconclusive.
For Cc1noc(C)c1COc1ccccc1C(=O)N1CCN(c2cccc(Cl)c2)CC1 the results were TDP1 block 3%, Six1-Eya2 inh -8, IL-1B inflam inh 7, TDP1 cell CPT inconclusive and DT40 TDP1 no CPT inconclusive.
For COC(=O)N/N=C/c1cccc(OCCSc2ccc(Cl)cc2)c1 the results were TDP1 block 5%, Six1-Eya2 inh 0, IL-1B inflam inh -22, TDP1 cell CPT inconclusive, CtBP-E1A inh 0 and DT40 TDP1 no CPT inconclusive.
`Cc1ccc2occ(CC(=O)Nc3ccc(S(=O)(=O)N4CCC(C)CC4)cc3)c2c1` gave TDP1 block 2%, TDP1 cell CPT inconclusive and DT40 TDP1 no CPT inconclusive.
For NS(=O)(=O)c1cc(C(=O)Nc2ccc3c(c2)CCC3)ccc1Cl the results were TDP1 block 11%, Six1-Eya2 inh 6, IL-1B inflam inh -68*, TDP1 cell CPT -3%, CtBP-E1A inh -1 and DT40 TDP1 no CPT inconclusive.
`CN(C)c1ccc(-c2ccnc3c2CC(C)(C(=O)Nc2cccc(N(C)C)c2)O3)cc1` (stereo not drawn) gave Six1-Eya2 inh inconclusive, IL-1B inflam inh 16, TDP1 cell CPT inconclusive, CtBP-E1A inh inconclusive and DT40 TDP1 no CPT -22%.
`O=C1[C@@H](Oc2ccccc2)[C@@H](c2ccccc2)N1c1cccnc1` gave Six1-Eya2 inh 1, IL-1B inflam inh 7, TDP1 cell CPT inconclusive, CtBP-E1A inh 1 and DT40 TDP1 no CPT 13µM*.
`CCOc1ccc2oc(C(=O)OCC(=O)NC(=O)NC)c(C)c2c1` gave TDP1 block 5%, Six1-Eya2 inh 6, IL-1B inflam inh -12, TDP1 cell CPT 2%, CtBP-E1A inh 3 and DT40 TDP1 no CPT 8%.
For CCOc1ccccc1NC(=O)CSc1nc2c(oc3ccccc32)c(=O)n1Cc1ccco1 the results were TDP1 block 1%, TDP1 cell CPT 16µM* and DT40 TDP1 no CPT 21µM*.
For COc1ccc(OC)c(NC(=O)CC2C(=O)NCCN2C(=O)Nc2cccc(Cl)c2)c1 (stereo not drawn) the results were TDP1 block 6%, Six1-Eya2 inh -13, IL-1B inflam inh -66*, TDP1 cell CPT inconclusive, CtBP-E1A inh -19 and DT40 TDP1 no CPT -14%.
CCCN(CCC)S(=O)(=O)c1ccc(C(=O)OCCN2C(=O)c3cccc4c(N5CCOCC5)ccc(c34)C2=O)cc1 was read as TDP1 block -9%, Six1-Eya2 inh 20, IL-1B inflam inh 43, TDP1 cell CPT inconclusive, CtBP-E1A inh -7 and DT40 TDP1 no CPT inconclusive.
Screening CCOc1ccc(/C=C/c2nc3ccccc3n2S(=O)(=O)c2cccc(Cl)c2)cc1 returned TDP1 block 7%, TDP1 cell CPT 7.3µM* and DT40 TDP1 no CPT 6.5µM*.
`O=C(c1cnn2c(C(F)F)cc(-c3ccccc3)nc12)N1CCN(Cc2ccc3c(c2)OCO3)CC1` gave TDP1 block 7%, Six1-Eya2 inh -20, IL-1B inflam inh inactive, TDP1 cell CPT inconclusive, CtBP-E1A inh -4 and DT40 TDP1 no CPT 26µM*.
`CCOC(=O)c1cc2c(C)[nH]c(C)c2cc(C(=O)OCC)c1=O` gave TDP1 block 4%, Six1-Eya2 inh -17, IL-1B inflam inh -16, TDP1 cell CPT inconclusive, CtBP-E1A inh -16 and DT40 TDP1 no CPT 7.3µM*.
CCOc1cc(/C=N/NC(=O)CCn2nnc3ccccc32)ccc1O was read as TDP1 block 4%, Six1-Eya2 inh -13, IL-1B inflam inh 2, TDP1 cell CPT -20%, CtBP-E1A inh -22 and DT40 TDP1 no CPT -13%.
CCc1ccc(NC(=O)c2noc(C(C)C)c2[N+](=O)[O-])cc1 was read as TDP1 block 3%, Six1-Eya2 inh -1, IL-1B inflam inh -29, TDP1 cell CPT inconclusive, CtBP-E1A inh 1 and DT40 TDP1 no CPT inconclusive.
For COc1ccc(-c2cc3nc(-c4ccccc4)cc(N4CCC(O)CC4)n3n2)cc1 the results were TDP1 block 0%, Six1-Eya2 inh 15, IL-1B inflam inh -151*, TDP1 cell CPT inconclusive, CtBP-E1A inh 2 and DT40 TDP1 no CPT inconclusive.
`COc1ccc(CCNC(=O)c2cc(-c3ccccc3O)n[nH]2)cc1OC` gave TDP1 block 7%, Six1-Eya2 inh 1, IL-1B inflam inh 10, TDP1 cell CPT -2%, CtBP-E1A inh 8 and DT40 TDP1 no CPT 12%.
CN(C)CCSc1nnc2sc3ccccc3n12 was read as TDP1 block 2%, Six1-Eya2 inh -1, IL-1B inflam inh 15, TDP1 cell CPT -8%, CtBP-E1A inh -1 and DT40 TDP1 no CPT -23%.
For Cc1cccc(NS(=O)(=O)c2ccc(C(=O)NCC(c3ccccc3)N(C)C)cc2)c1C (stereo not drawn) the results were TDP1 block 5%, Six1-Eya2 inh 1, IL-1B inflam inh -6, TDP1 cell CPT 16µM*, CtBP-E1A inh 4 and DT40 TDP1 no CPT inconclusive.
Screening Cc1cc(C)cc(Cn2c3ccc(NC(=S)NCc4ccccc4F)cc3c(=O)n2C)c1 returned Six1-Eya2 inh -14, IL-1B inflam inh inconclusive, TDP1 cell CPT inconclusive, CtBP-E1A inh -5 and DT40 TDP1 no CPT inconclusive.

Screening data (PubChem)
